# Screening results (PubChem)
# In the library only some 9.5% were active in any assay of this set; here they are far more common.
# ALDH1A1 block: blocks purified human ALDH1A1 activity; P00352; Purified ALDH1A1, NADH fluorescence, propionaldehyde substrate; Potency, µM (titrated, usually from 75.3 µM), for the others: top-dose activity, negative = inhibition, most hits filed as inhibitors; actives 7.3% (n = 220,000); AID 1030; active = well fitted inhibition curve with a large enough effect, not every such curve was filed as active; inconclusive = small, poorly fitted or top-dose-only effect, or another doubt; inactive = no such curve, though single readings can be large or run the other way;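 also: plate controls were no enzyme wells and a reference inhibitor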
# NPSR antagonist: blocks cAMP signaling of the human neuropeptide S receptor; Q6W5P4; CHO-NPSR cells, cAMP TR-FRET, antagonist mode; Potency, µM (doses to about 38.3 µM), for inactives: at the top dose activity change, negative = inhibition, hits mostly inhibitors; actives 1% (n = 220,000); AID 1461; also: nearly all actives have a fitted effect of over 50% in size
# Target sequence (Q6W5P4 whole entry, looked up): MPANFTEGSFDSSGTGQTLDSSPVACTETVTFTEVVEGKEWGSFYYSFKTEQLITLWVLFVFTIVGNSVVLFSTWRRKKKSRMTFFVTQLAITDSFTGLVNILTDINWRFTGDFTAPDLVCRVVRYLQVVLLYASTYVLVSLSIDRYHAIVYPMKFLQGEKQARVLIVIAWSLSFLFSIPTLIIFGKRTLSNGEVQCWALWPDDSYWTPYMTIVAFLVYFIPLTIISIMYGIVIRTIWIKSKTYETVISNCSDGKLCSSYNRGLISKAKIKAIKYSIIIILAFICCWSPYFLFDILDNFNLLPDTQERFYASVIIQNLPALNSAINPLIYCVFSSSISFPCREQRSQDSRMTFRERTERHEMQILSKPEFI
# HPGD inh: HPGD (human) dehydrogenase inhibition | P15428 | purified HPGD, NADH fluorescence kinetic, PGE2 substrate | Potency, µM, without a hit: at the top dose activity change, negative = inhibition, most hits filed as inhibitors | actives 4.3% (n = 150,000) | AID 894; active = well fitted inhibition curve with a large enough effect, not every such curve was filed as active; inconclusive = small, poorly fitted or top-dose-only effect, or another doubt; inactive = no such curve, though single readings can be large or run the other way
#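 20 nM HPGD preincubated 15 min at room temperature with compound in 50 mM Tris-HCl pH 8, 0.01% Tween 20. Started with 1 mM NAD+ and 30 uM prostaglandin E2; NADH fluorescence (360/450 nm) read 5 times over 30-s intervals, last minus first.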
# Tau ThT inhib: tau fibrillization inhibition (ThT binding); recombinant tau K18 P301L, heparin-induced fibrillization, ThT fluorescence; actives 2.1% (n = 270,000); AID 1460; Potency, µM (doses to about 57.4 µM), inactives show at the top dose activity, negative = inhibition, most hits filed as inhibitors; P10636; also: nearly all actives have a fitted effect of over 55% in size
# Target sequence (P10636 561-689 P618L limits assumed): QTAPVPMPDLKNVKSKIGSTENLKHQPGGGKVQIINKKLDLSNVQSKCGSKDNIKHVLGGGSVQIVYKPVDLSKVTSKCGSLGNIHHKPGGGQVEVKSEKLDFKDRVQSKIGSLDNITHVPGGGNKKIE
#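 Using a mix of unlabeled (15 uM) and Alexa 594-labeled (0.24 uM) tau K18 P301L, heparin-triggered fibrillization over 6 hr at 37 C was scored by ThT fluorescence.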
# Tau fluor counter: counter-screen for tau fibril formation inhibitors; actives 0.93% (n = 280,000); Potency, µM (titrated, usually from 57.7 µM), inactives show at the top dose activity change, negative = decrease; tau K18 P301L Alexa594 fluorescence, heparin fibrillization; also: nearly all actives have a fitted effect of over 55% in size
#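 Human tau K18 P301L (15 uM unlabeled, 0.24 uM Alexa 594-labeled) in 100 mM sodium acetate pH 7 with 20 uM heparin, 6 hr at 37 C. ThT 30 uM added, 1 hr ambient; Alexa 594 FP and total fluorescence read at 555/632 nm.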
# Tau fibril FP: blocks human tau fibril formation measured by polarization; Potency, µM (highest dose often 57.7 µM), for inactives: at the top dose activity, negative = inhibition, usual class: inhibitors; K18 P301L tau heparin fibrillization, Alexa594 FP, 6 h; AID 1468; P10636; actives 0.39% (n = 280,000); also: nearly all actives have a fitted effect of over 55% in size
#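 Compound effects on tau fibrillization are measured by Alexa 594 fluorescence polarization (ex 555, em 632 nm). K18 P301L tau is used at 15 uM with 0.24 uM labeled tracer, and 20 uM heparin induces aggregation over 6 hr at 37 C.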
# An asterisk follows results filed as active; ? = inconclusive; / = no result shown; ! = a repeat was not active; [ ] = another dose, or the depositor's remark. Unless noted, calls follow the shape of the dose curve; as a rule, active = well fitted curve in the direction sought with a large enough effect; inconclusive = small, poorly fitted or top-dose-only effect, or another doubt; inactive = no such curve, though single readings can be large; an effect the other way counts as inactive or inconclusive. Unless noted, % is scaled to controls: 0 for no effect and ±100 for the full control effect; potency is read from the fitted curve at half-maximal effect.
SMILES,ALDH1A1 block,NPSR antagonist,HPGD inh,Tau ThT inhib,Tau fluor counter,Tau fibril FP
COC(=O)c1c(C)oc(C)c1S(=O)(=O)NCc1ccco1,-6%,-15%,/,-7%,-2%,3%
Cc1cc(C)nc(SCc2cc(=O)c(OC(=O)c3cccc([N+](=O)[O-])c3)co2)n1,0.056µM*,-20%[46.1 µM],-4%,?,?,-9%
Cc1ccc(OCc2nc(-c3ccc(C(=O)N4CCN(c5cccc(C(F)(F)F)c5)CC4)cc3)oc2C)cc1,/,/,/,-14%,-13%,8%
CC1(OC(=O)CCc2ccccc2)C(=O)C=C2C=C(c3ccc(C#N)cc3)N(c3ccccc3)C=C2C1=O (stereo unspecified),8%[13.5 µM],-5%,-5%,13µM*!,-1%[11.6 µM],?
C/C(=N/NC(=O)CNc1ccc(C)cc1)c1ccc(Br)s1,14µM*,?,-19%,?,-28%,11%
Cn1nnnc1SCC(=O)N1CCN(S(=O)(=O)c2ccc(Cl)cc2)CC1,-7%,-20%,/,5%,5%,3%
Cc1ccc(C)c(NC(=O)C(=O)NCCc2c[nH]c3ccccc23)c1,-5%,-8%,/,-15%,?,-6%
CCCCNC(=S)Nc1ccc(OC)nc1,1%,7%,/,-9%,-6%,3%
O=c1oc2c3c4c(cc2s1)CCCN4CCC3,25µM*,-13%[46.1 µM],22µM*,?,?,?
COCCNC(=O)c1ccc(-n2c(-c3ccccc3)cc3c2CCCCC3)cc1,/,/,/,-9%,?,25µM*
O=C(CSC1=NS(=O)(=O)c2ccccc21)Nc1ccccc1,0.56µM*,-3%[46.1 µM],16µM*,32µM*,-16%,?
COc1ccc(S(=O)(=O)n2nc(OC(=O)C3CCCCC3)cc2N)cc1,2µM*,2%[46.1 µM],-12%,?,-20%,-6%
CCOC(=O)c1sc2nc3c(SCC(=O)O)cc(C(=O)c4ccccc4O)cn3c(=O)c2c1C,1%,-19%,/,?,-3%,1%
CCOC(=O)c1c(NC(=O)C2C3C=CC(CC3)C2C(=O)O)sc(C)c1CC (stereo unspecified),-1%,-36%,-16%,-3%,10%,4%
Cc1ccc(S(=O)(=O)CCC(=O)OCc2ccc(S(=O)(=O)C(C)C)cc2)cc1,2.5µM*,5%,/,-2%,-3%,2%
Cc1cc(N/N=C/c2ccc(O)cc2O)nc(-c2ccccc2O)n1,10%,-32%,-17%,?,?,?
Cc1cc2nc(CO)[nH]c2cc1C,/,10%,/,1%,7%,9%
O=C1CC(N2CCCN(C3CC(=O)N(c4ccc(F)cc4)C3=O)CC2)C(=O)N1c1ccc(F)cc1 (stereo unspecified),13µM*,-11%[46.1 µM],-5%,-18%,4%,5%
Cc1c(C(=O)O)sc2nc(CSc3nnc(-c4ccc(F)cc4)n3C)[nH]c(=O)c12,19µM*,12%,/,5%,3%,-1%
CCOC(=O)C(Sc1nn(C)c(=S)s1)C(C)=O (stereo unspecified),?,-18%[46.1 µM],-23%,-17%,-5%,2%
Cc1nc(NC(=O)c2ccccc2)sc1-c1csc(Nc2ccc(Cl)cc2)n1,?,-23%[46.1 µM],-23%,5µM*,8.9µM*[quencher],5%
O=C(Nc1ccc(S(=O)(=O)N2CCc3ccccc32)cc1)c1ccco1,25µM*,-24%[46.1 µM],-19%,18%,?,?
COc1ccc(C(=O)COC(=O)CCc2ccccc2)cc1,/,11%,/,?,-20%,-4%
Oc1ccc(-c2nc3ccccc3s2)c(O)c1,/,?,/,7%,?,-13%
C=CC(C)(C)c1[nH]c2ccccc2c1C1=C(O)C(=O)C(c2c[nH]c3c(CC=C(C)C)cccc23)=C(O)C1=O,?,/,25µM*,14µM*,16µM*[quencher],?
O=C(c1cc2c(s1)CCCC2)N1CCN(Cc2ccc3c(c2)OCO3)CC1,14µM*,?,-27%,?,-11%,-4%
O=C(NC(=S)Nc1ccc(N2CCOCC2)c(Cl)c1)c1cccs1,-88%,-10%,/,-18%,-30%,-3%
CCOc1cc(C#N)c(NC(=O)c2ccc(OC)c(S(=O)(=O)N3CCN(c4ccccc4)CC3)c2)cc1OCC,/,/,/,3%,-28%,?
CC(=O)Nc1cccc(C(=O)N/N=C/c2ccccc2F)c1,4%,6%,35µM*,14%,12%,-3%
